A3G deaminase = APOBEC3G (human) deaminase inhibition; Q9HC16; recombinant A3G, ssDNA deamination FAM/TAMRA fluorescence; inhibition, % at 20 µM; 0.28% of 330,000 active;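 active = inhibition of at least 40% at 20 µM, with no more than 30% in the related APOBEC3A deaminase screen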;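 also: plate controls were DMSO wells with A3G for no effect and wells lacking A3G enzyme for full effect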
Target sequence (Q9HC16 whole entry, looked up): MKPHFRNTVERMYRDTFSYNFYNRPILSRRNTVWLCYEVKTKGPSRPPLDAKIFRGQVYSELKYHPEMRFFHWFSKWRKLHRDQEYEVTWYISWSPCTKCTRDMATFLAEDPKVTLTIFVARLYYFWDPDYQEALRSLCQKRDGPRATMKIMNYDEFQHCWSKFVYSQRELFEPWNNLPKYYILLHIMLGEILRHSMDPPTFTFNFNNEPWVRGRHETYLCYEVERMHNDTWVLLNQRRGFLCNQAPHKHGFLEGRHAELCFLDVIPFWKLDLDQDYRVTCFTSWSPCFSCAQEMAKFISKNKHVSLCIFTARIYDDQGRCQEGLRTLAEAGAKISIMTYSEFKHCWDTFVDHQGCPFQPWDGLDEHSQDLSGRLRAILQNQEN
GRK2 inh = inhibitors of human GRK2 displacing RNA aptamer; P25098; bead flow cytometry, FAM-aptamer displacement from GRK2; inhibition of aptamer binding, % at 10 µM; 0.59% of 330,000 active;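 active = inhibition of aptamer binding above 40%, roughly 3 SD of noise, on plates passing a quality check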;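 also: median bead fluorescence of bound FAM aptamer so fluorescent compounds give negative values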
VLA-4 inh = inhibition in a human VLA-4 binding assay | P13612 | VLA-4 expressing cells, ligand binding flow cytometry | inhibition, % (about 7 µM as worked out from the volumes in the protocol) | 0.2% of 330,000 active | AID 2557; in the data active = inhibition above about 50%
A3A deaminase = human APOBEC3A DNA deaminase inhibition; recombinant A3A, FAM/TAMRA ssDNA deamination fluorescence; inhibition, % at 20 µM; 0.41% of 330,000 active;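 active = at least 40% inhibition at 20 µM here, with at most 30% in a related deaminase screen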;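 also: plate controls were A3A with DMSO for no effect and wells lacking A3A enzyme for full effect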
Target sequence (P31941 whole entry, looked up): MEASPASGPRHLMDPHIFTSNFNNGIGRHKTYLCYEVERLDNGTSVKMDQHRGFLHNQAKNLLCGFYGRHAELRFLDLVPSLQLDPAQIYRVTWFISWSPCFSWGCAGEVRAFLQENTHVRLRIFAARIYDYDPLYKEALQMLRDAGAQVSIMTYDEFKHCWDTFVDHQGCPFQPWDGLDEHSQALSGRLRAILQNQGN
GRK2 CP1 = confirmation of human GRK2 inhibitors displacing RNA aptamer | shares compounds with GRK2 inh | bead-bound GRK2, FAM-aptamer displacement, flow cytometry | aptamer displacement, % at 10 µM | 4% of 2,000 active | AID 504451;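 active = aptamer displacement above 40%, near three times the noise of non-fluorescent compounds, on plates passing quality checks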;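 also: negative values mostly reflect intrinsic compound fluorescence rather than true enhancement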
FAM quench CP1 = quenches fluorescent RNA aptamer, GRK2 hit artifact; fluorescence response (% of DMSO), % at 10 µM; 2,000 tested, under 10 active; shares compounds with GRK2 inh; AID 504580; Carboxyfluorescein RNA aptamer on beads, flow cytometry quenching; hits give low values;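 active = compounds that quench the bead-bound fluorescent RNA probe, cutting fluorescence to under half of the solvent control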;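 also: counterscreen run without GRK2 so only probe quenching by compound is measured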
* = called active by the depositor; . = no result given. Rows were chosen to be rich in hits. Some 1.4% of all compounds tested hit in one or more screens of this group.

SMILES | A3G deaminase | GRK2 inh | VLA-4 inh | A3A deaminase | GRK2 CP1 | FAM quench CP1
O=S(=O)(Nc1cccc(-c2ccc(N3CCOCC3)nn2)c1)c1cc(Cl)ccc1Cl | -13 | 5 | 1 | -4 | . | .
Cc1ccccc1CSCC(=O)c1c(N)n(CC(C)C)c(=O)n(C)c1=O | -6 | 1 | 1 | -1 | . | .
CC1(C)CC(NC(=S)Nc2ccc(S(N)(=O)=O)cc2)CC(C)(C)N1 | -3 | 72* | 24 | -2 | -3 | 104
CC1(C)CC(=O)C2=C(C1)c1c(ccc3ccccc13)NC2c1ccc(OCC(=O)O)cc1 (stereo not drawn) | 1 | 78* | 15 | 15 | 0 | 94
COCCCN(C(=O)c1ccco1)c1nc(-c2ccc(OC)cc2)cs1 | -8 | 4 | 4 | -7 | . | .
CC1(c2ccc3ccccc3c2)NC(=O)N(CC(=O)O)C1=O (stereo not drawn) | -3 | 47* | 9 | 0 | -3 | 99
COCCCN(CCNC(=O)c1ccc(NC2=NC3CS(=O)(=O)CC3S2)cc1)Cc1ccco1 (stereo not drawn) | -8 | 0 | -11 | -4 | . | .
O=C(CCCN1C(=O)/C(=C/c2cccs2)SC1=S)Nc1cccc(C(=O)O)c1 | -4 | 95* | 5 | -3 | 1 | 101
COc1cc(CNCc2cccs2)ccc1OCc1ccccc1 | -4 | 30 | 42 | -4 | -2 | 103
O=C(Nc1ccc(S(=O)(=O)N2CCCCC2)cc1)C1CC(=O)N(c2ccccc2)C1 (stereo not drawn) | -6 | 1 | 2 | -2 | . | .
CC[C@@H](C)[C@H](NC(=O)Cc1c(C)c2c(cc(C)c3c(C)coc32)oc1=O)C(=O)O | -8 | 0 | 3 | -3 | . | .
CCn1c(/C=C/c2ccccc2)nc2ccccc21 | -5 | 0 | 7 | 3 | . | .
CCC(=O)Nc1cccc(C2=NOC3(C2)C[C@@H](C(N)=O)N(C(=O)COc2ccc(Cl)cc2)C3)c1 (stereo partly drawn) | -13 | 3 | 19 | 0 | . | .
CN(C)c1nc2sc3c(c2c(=O)n1C)CC(C)(C)OC3 | -4 | 2 | 1 | 2 | . | .
O=[N+]([O-])c1ccc(C(O)CN2CCN(c3ccccc3)CC2)cc1 (stereo not drawn) | -4 | 0 | 13 | 0 | . | .
Cc1ccc2c(c1)C(c1ccc(N3CCOCC3)cc1)=NNC(c1cccs1)=N2 | 0 | 100* | -3 | 0 | 2 | 97
Cc1cc2cc(CNC(=O)Nc3ccc(Cl)c(Cl)c3)ccc2n1C | -5 | 0 | 0 | -1 | -3 | 94
Cc1ccc(C(=O)C(C)OC(=O)c2ccccc2[N+](=O)[O-])cc1 (stereo not drawn) | -5 | 0 | -9 | 1 | . | .
COc1ccc(CC(=O)Nc2ccc(S(=O)(=O)Nc3ncccn3)cc2)cc1 | 1 | 1 | 20 | 17 | . | .
COc1cc(C2Nc3cccc4cccc(c34)N2)cc(OC)c1OC(C)=O | 19 | 0 | -6 | 13 | . | .
CC1(CC(=O)N/N=C/c2ccc(-c3ccc(C(=O)O)cc3)o2)OCCO1 | -4 | 0 | 4 | -3 | . | .
O=C(O)c1ccc(-n2cccc2/C=N\NC(=O)c2cc3cc(Br)ccc3o2)cc1 | 71 | 58* | -3 | 94 | 35 | 97
CCOC(=O)c1ccc(S(=O)(=O)NC2CCC(C)CC2)cc1 (stereo not drawn) | -5 | 3 | -6 | -1 | . | .
O=C(C1CCN(S(=O)(=O)N2CCC3(CC2)OCCO3)CC1)N1CCc2ccccc2C1 | -4 | 2 | 14 | -4 | . | .
COc1cccc(OC)c1C(=O)Nc1ccc(S(=O)(=O)Nc2ncccn2)cc1 | 17 | 4 | -9 | -5 | . | .
SMILES | A3G deaminase | GRK2 inh | VLA-4 inh | A3A deaminase | GRK2 CP1 | FAM quench CP1
Cc1ccc(C(=O)Nc2ccccc2Cl)cc1 | -6 | 0 | 4 | -8 | . | .
OCCN(CCO)CC(O)CN(c1ccccc1)c1ccccc1 (stereo not drawn) | -10 | 0 | 4 | -4 | . | .
C=CCOc1c(CNC2CCCC2)cc(Cl)cc1OC | -3 | 87* | 4 | 0 | -2 | 102
CC1(C)CC(=O)C2=C(C1)NC(=O)NC2c1ccccc1 (stereo not drawn) | -2 | 47* | -9 | -3 | -2 | 102
COc1cc(S(=O)(=O)n2cnc3ccccc32)ccc1Br | -6 | 62* | -1 | -2 | 0 | 99
O=C(O)c1ccc(N2CCCC2=O)cc1 | 0 | 52* | 8 | -1 | 2 | 91
O=C(CNC(=O)Cc1ccccc1)N=Nc1c(O)[nH]c2ccccc12 | -1 | 0 | 4 | 2 | . | .
CCOc1ccc(C2=NNC(c3cccnc3)=Nc3ccc(OC)cc32)cc1 | -6 | 100* | -3 | -5 | 3 | 101
CCOC(=O)C1(CCc2ccccc2)CCN(C(=O)CN2CCOC2=O)CC1 | -1 | 0 | 0 | 0 | . | .
CC(CNC(=O)c1ccc2c(c1)OCO2)c1ccc([N+](=O)[O-])cc1 (stereo not drawn) | -3 | 67* | -7 | 1 | -2 | 100
CCCOC(=O)c1cc(-c2ccc(/C=C3/C(=O)N(C)C(=O)C(C#N)=C3C)o2)ccc1Cl | 4 | 52* | -10 | 1 | 0 | 96
CCN(CC)C(=O)COc1ccc2oc(-c3ccco3)cc(=O)c2c1 | 6 | 62* | -14 | 15 | 15 | 96
CC(C)(C)c1ccc(C(=O)N2CCC(=O)N(C(COCc3ccccc3)Cc3ccccc3)CC2)cc1 (stereo not drawn) | -2 | 1 | 18 | -3 | . | .
Cc1cc(C)c(NC(=O)CN2C(=O)NC3(CCc4ccccc43)C2=O)c(Cl)c1 (stereo not drawn) | -6 | 0 | 4 | 0 | . | .
COCc1ccc(-c2c(-c3ccsc3)oc(=O)c3cc(OC)c(OC)cc23)cc1 | -2 | 7 | 3 | 1 | . | .
CS(=O)(=O)N(CC(=O)NCCc1ccccc1)C1CCCCC1 | -5 | 6 | 6 | -5 | . | .
CCCCN(C(=O)c1c(CC)noc1C)c1c(N)n(CC(C)C)c(=O)[nH]c1=O | -4 | 0 | 9 | -3 | . | .
Cc1cc(C)cc(N(C(=O)Cc2cccs2)C(C(=O)NC2CCCC2)c2ccc(C)o2)c1 (stereo not drawn) | 1 | 0 | 9 | -3 | . | .
COc1cccc(-c2cc(C(=O)Nc3ccc(OC)c(OC)c3)no2)c1 | -8 | 98* | 7 | -2 | 3 | 99
Cc1ccc(CCSCC(=O)O)cn1 | -7 | 74* | -1 | -2 | 3 | 100
COc1ccc(N(C(=O)c2ccco2)C(C(=O)NC2CCCC2)c2ccncc2)cc1 (stereo not drawn) | -14 | 83* | 5 | -1 | 0 | 99
Cc1cc2n(c(=O)c1C#N)CCCN2c1cccc(Cl)c1 | -6 | 0 | -1 | -3 | . | .
CCOC(=O)C(C(=O)OCC)C1OC(=O)c2cc3c(cc21)C(=O)OC3C(C(=O)OCC)C(=O)OCC (stereo not drawn) | -1 | 0 | 4 | 1 | . | .
Cc1ccc(S(=O)(=O)NCCC(=O)Nc2ccc(Cl)c(Cl)c2)cc1 | -3 | 8 | 17 | 5 | . | .

Bioassay records deposited in PubChem BioAssay by several laboratories.
